According to the supplement of paper PMC6555819:

Tested on: VDR:RXRa (NR concentration 270 nM, RXRa partner concentration 90 nM)
Assay: PBM binding z-score (relative to random genomic background probes); higher = stronger binding; sequences stand for … in GC…GCGATTGACAGCGTAGAATGAAGG
Procedure: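 Protein-binding microarray (Agilent 4x180K custom design, double-stranded 60-nt probes: 5' GC cap, 34-nt variable region, 24-nt constant primer region; full probe sequence given). Purified or IVT nuclear receptor:RXRα heterodimers (3:1 NR:RXRα, mostly 270:90 nM) or homodimers were incubated for 1 h in PBS with 2% milk and no ligand, then detected with Alexa488 antibodies. Fluorescence from o1-orientation probes (~5 replicates averaged) was converted to z-scores against 500 random hg19 background probes. Variable regions are seed direct-repeat (DR0–DR5) sites, all their single-nucleotide variants and half-site ablations.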

Sequence	PBM binding z-score
TAGCCTAGGTTATGGGCCAGTATACCACGCGAAC	-0.0238
CGTCCAAGGACAATGCTAGGTCAGTGAAAGCATT	0.294
CAAACTAGGTCAAAAGGTCAAAGTCCGCTTCCCG	6.32
ATCAAAAGGTCGAGGTGAGTATAGAGAAAGGGAA	3.29
CGTCCAAGGTCTAGGTCAGTGAAAGAGACTCGAA	0.105
TGTCAATGTTCAAAGGTAACGTAAGTATCCACAC	0.373
ATCGAAAGGTCGACCAGGTGAGTATACACCGTTT	3.73
CTCGAAAGGTCGTGCTCAGATGAGTATACCAAAC	3.09
CGTCAAAGGTCAACTAAGGTAACGTAAAGCACGC	6.2
TTACCAAGGTGAACGGTCGTTGATGCACGCCTTG	0.0102
CGTCCGAGGTCATAGGAGGTCAGTGAAGACAGAT	7.1
GTTACAGGGTCAAGGCCAGAGTACGCGTATTGAT	4.45
CCTCGGAGGACAGAAGGTCAAAGCTGTCCGCTTT	2.84
CCTAGTTGGTCAAGGTCACACCCGCTATAGGTAC	3.99
CGAACTAGGTCAAGGCCAGTGAATCTCCGCACGC	1.31
GCTGCTAGGTCAACTGATGGCCAGCTAAAGCTCG	1.14
CGAACTAGGTCATCCAGGTCAGTGAATACATTGA	6.41
AGTCAAAGTTTATCTAGGTAACGTAAGATATGCT	0.584
GCTTACAGGTCAAAGGTTATAGCATGAATAGAAT	5.51
CGAACTAGGTCACCCAGGACAGTGAATACATTGA	4.43

Sequence	PBM binding z-score
AATACAGGGTCATCGTACGCCAGAGTACGCACAG	5.2
ATATGTAGGTTGGGGTCATTCAGAAAGTAGGGAA	6.03
CCTTACGGGTCAAGGTTATAGCCCGGGTGGTACG	3.31
CTATGTAGGTTACGGGGGTCATTCAGTTTGAAAG	7.72
CCTTAAGGGTCACGAGGTTATAGCACGACGAGCG	6.02
CGAACTAGGTCGCCAGGACAGTGAAGAGGTTGGA	-0.0336
GCTGCGAGGTCAACTGATGGTCAGCTAAAGCTCG	5.48
CCTTACGGGTCCCTCCAGGTTATAGCATCGGAGT	0.0642
TAGCCTAGGTCATGCGGGACAGTATAGTGTCGGC	3.48
AATACAGGGTGACTAGGCCAGAGTAGGTACGAAT	0.257
CCAACTAGGTCAAAGGACAGTGAAAGGCGACGTA	1.45
CAAAATAGGTCACAGAGGTCAAAGTCCGTGCGTA	8.21
TTACCAAGGTCAAAGGTCGTTGATGCACGCCTTG	6.42
CCTACGGGGCCACGAAAGGTCATTGATTCAGTGA	5.53
CATACAGGGTCGGCTAGGCCAGAGTAGGGACGGC	0.863
TAGCCTAGGTCATACAGGGGCCAGTATAGAAAGC	2.6
ATCGAAAGGTCCACGAGGTGAGTATACACCGTTT	1.22
ATCTCTAGGTTAAGATAGTTCAGTGAATGCAAAT	2.26
ATCGAAAGGTCTAAGGTGAGTATACCCACCCGAA	0.393
ATATGTAGGTTACCTGGGGTCATTCAGACTAGGC	6.78
